The record followed here is PubChem BioAssay (NCATS).

Common to all, as to test: qHTS profiling for inhibitors of Plasmodium falciparum proliferation (AID 504749); note: nearly all actives have a fitted effect of over 60% in size
Details in all cases: P. falciparum in erythrocytes, SYBR Green DNA, 72 h; series mostly up to 28.7 µM

One experiment has as its system CP217. In outline:
(§1)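 SYBR Green fluorescence (ex 485 nm, em 535 nm) reports parasite DNA after 72 h compound exposure of infected red cells at 0.3% parasitemia, 2.5% hematocrit; signal normalized to 0.29 uM artemisinin and vehicle wells.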

Another experiment concerns CP237. In outline: as §1
A further experiment relates to CP238. In outline: as §1
Another experiment concerns CP247. In outline: as §1
Another experiment has as its system CP250. In outline:
as §1

Another experiment deals with CP252. In outline: as §1
A further experiment relates to CP256. The procedure, abridged:
as §1

A further experiment relates to CP262. The procedure, abridged:
as §1

In a further experiment the test system is CP266. In outline: as §1
A further experiment relates to CP268. The procedure, abridged: as §1
In the next experiment the test system is CP269. In outline: as §1
In the next experiment the test system is CP286. In outline:
as §1

For the next experiment, the system named is CP291. The procedure, abridged: as §1
The subject of another experiment is CP297. The procedure, abridged:
as §1

The subject of another experiment is CP305. In outline: as §1
The subject of a further experiment is CP315. In outline:
as §1

The next experiment has as its system CP325. In outline:
as §1

A further experiment concerns CP329. The procedure, abridged:
as §1

Another experiment concerns CP260. The procedure, abridged:
as §1

In the next experiment the test system is CP265. The procedure, abridged:
as §1

Inconclusive results are not listed. Active and inactive are the calls of the source. Calls come from the whole dose curve; as a rule, active = well fitted inhibition curve with a large enough effect; inconclusive = small, poorly fitted or top-dose-only effect; inactive = flat fitted curve, though single readings scatter.
Potency is the fitted concentration of half-maximal effect.

`NCc1ccc(S(N)(=O)=O)cc1`: the compound was called inactive with CP217, with CP252, in the experiment on CP256, with CP262, with CP266 and in the experiment on CP269. Also, the call with CP291, in the experiment on CP297, with CP315, in the experiment on CP325 and in the experiment on CP329 was inactive. For the same compound, the Potency result in the experiment on CP237, with CP238, in the experiment with CP247, in the experiment with CP250, in the experiment on CP268 and in the experiment with CP286 was “inactive” each time. Further, the Potency result in the experiment on CP305 is “inactive”.

As to `Cc1[nH]c(C)c(Cl)c(=O)c1Cl`, the result with CP217, in the experiment on CP252, with CP266, in the experiment on CP269, with CP291 and with CP297 was inactive. Further, the call in the experiment with CP315 and in the experiment on CP325 was inactive. Besides, the Potency with CP237 and in the experiment with CP260 was 8.91 µM (active) throughout. Besides, the Potency result in the experiment with CP238, in the experiment with CP247, with CP265, in the experiment on CP268 and in the experiment on CP305 was “inactive” each time.

Consider `CN(C/C=C/C#CC(C)(C)C)Cc1cccc2ccccc12`, for which the outcome with CP217, in the experiment on CP252, in the experiment with CP256, in the experiment with CP262, in the experiment on CP266 and in the experiment with CP269 was inactive. For the same compound, the compound was classed as inactive in the experiment on CP291, with CP297, in the experiment with CP315, in the experiment on CP325 and in the experiment on CP329. For the same compound, the Potency result in the experiment with CP238, in the experiment on CP247, with CP250, in the experiment on CP260, in the experiment with CP265 and with CP268 was “inactive” throughout. Also, in the experiment on CP305, the Potency entry is “inactive”.

Turning to `CC[N+](C)(CC)CCOC(=O)C1c2ccccc2Oc2ccccc21`, the compound was classed as inactive in the experiment with CP217, in the experiment with CP252, with CP262, with CP266, in the experiment with CP269 and in the experiment with CP291. In addition, the call in the experiment with CP297, in the experiment on CP315, in the experiment with CP325 and in the experiment with CP329 was inactive. Further, the Potency entry with CP237, in the experiment on CP247, with CP265, with CP268, in the experiment with CP286 and in the experiment with CP305 was “inactive” throughout.

`O=c1[nH]c(=O)c2ccccc2o1`: the call with CP217, in the experiment with CP252, with CP256, with CP262, with CP266 and in the experiment on CP269 was inactive. Moreover, the compound was classed as inactive in the experiment with CP291, in the experiment on CP297, in the experiment on CP315, in the experiment on CP325 and in the experiment on CP329. Moreover, the Potency result with CP237, in the experiment with CP238, in the experiment with CP250, in the experiment with CP260, in the experiment on CP265 and in the experiment with CP268 was “inactive” throughout. For the same compound, the Potency result in the experiment on CP286 and in the experiment with CP305 was “inactive” throughout.

In the case of `O=C1C(c2[nH]c3ccccc3c2O)=Nc2ccccc21`, the Potency result with CP238, in the experiment with CP260, in the experiment on CP265, in the experiment with CP286 and with CP305 was “inactive” each time. Moreover, the call in the experiment on CP252, with CP256, in the experiment with CP262, with CP266, in the experiment with CP269 and in the experiment on CP315 was inactive. Further, in the experiment on CP329, the result was inactive.

On to `NC(=O)c1ccc([N+](=O)[O-])cc1Cl`, for which the compound was called inactive in the experiment with CP217, in the experiment with CP252, in the experiment on CP256, in the experiment with CP262, with CP266 and with CP269. In addition, the compound was called inactive with CP291, in the experiment on CP297, with CP315, in the experiment with CP325 and in the experiment with CP329. The Potency entry with CP237, in the experiment with CP238, in the experiment on CP247, in the experiment with CP250, in the experiment on CP268 and in the experiment on CP286 was “inactive” in each case. Moreover, the Potency result in the experiment on CP305 was “inactive”.

In the case of `CCCCCCCCCCCCCCCCN`, the result with CP217, in the experiment with CP252, in the experiment on CP256, in the experiment with CP262, with CP269 and in the experiment with CP291 was inactive. In addition, the outcome in the experiment on CP297, in the experiment with CP315, with CP325 and in the experiment with CP329 was inactive. For the same compound, the Potency result with CP237, in the experiment on CP238, in the experiment with CP247, with CP250, with CP265 and in the experiment with CP268 was “inactive” each time. In addition, the Potency result with CP286 and in the experiment with CP305 was “inactive” in each case.

On to `CC(C)c1cc2c(cc1S(=O)(=O)O)[C@@]1(C)CCC[C@@](C)(C(=O)O)[C@@H]1CC2`, for which the outcome in the experiment with CP217, in the experiment on CP252, with CP256, in the experiment on CP262, in the experiment with CP266 and in the experiment on CP291 was inactive. In addition, the compound was called inactive with CP297, in the experiment on CP315, with CP325 and with CP329. In addition, the Potency entry with CP237, in the experiment with CP238, with CP250, with CP260, in the experiment with CP265 and in the experiment with CP268 was “inactive” each time. The Potency entry in the experiment with CP286 and in the experiment on CP305 was “inactive” throughout.

In the case of `Cc1cc(O)cc(C)c1Cl`, the compound was called inactive in the experiment on CP217, with CP252, in the experiment with CP256, in the experiment with CP262, in the experiment on CP266 and in the experiment with CP291. In addition, the outcome with CP297, in the experiment with CP315, with CP325 and in the experiment on CP329 was inactive. The Potency entry with CP237, with CP238, in the experiment with CP247, in the experiment with CP250, with CP268 and in the experiment on CP286 was “inactive” each time. The Potency with CP265 was 11.2 µM (active).

Regarding `COc1ccc(O)cc1`, the compound was called inactive with CP217, with CP252, in the experiment with CP256, in the experiment on CP262, with CP266 and with CP269. Further, the result in the experiment on CP291, in the experiment on CP297, in the experiment with CP315, in the experiment on CP325 and in the experiment on CP329 was inactive. The Potency result in the experiment on CP237, in the experiment on CP238, in the experiment on CP250, in the experiment on CP260, in the experiment on CP265 and with CP268 was “inactive” throughout. The Potency result in the experiment on CP286 and in the experiment on CP305 was “inactive” each time.

Consider `O=C(c1ccccc1)C(O)c1ccccc1` (centres undefined), for which the call in the experiment with CP217, in the experiment on CP252, with CP256, with CP262, in the experiment on CP266 and in the experiment on CP269 was inactive. In addition, the compound was classed as inactive in the experiment on CP297, in the experiment on CP315, in the experiment on CP325 and in the experiment with CP329. Also, the Potency result in the experiment with CP237, in the experiment with CP238, in the experiment on CP260, with CP265, in the experiment on CP268 and in the experiment on CP286 was “inactive” throughout. For the same compound, in the experiment on CP305, the Potency entry was “inactive”.

`CC(=O)Nc1ccc(OCCOCCOc2ccc(NC(C)=O)cc2)cc1`: the compound was called inactive with CP217, in the experiment with CP252, in the experiment on CP256, with CP262, in the experiment on CP266 and in the experiment on CP269. In addition, the call with CP291, in the experiment with CP297, with CP315, in the experiment on CP325 and in the experiment on CP329 was inactive. Besides, the Potency entry in the experiment on CP237, with CP238, in the experiment with CP250, in the experiment on CP260, with CP265 and in the experiment on CP268 was “inactive” in each case. Moreover, the Potency result in the experiment with CP286 and with CP305 was “inactive” throughout.
